The values that follow come from PubChem BioAssay (NCI).

Compounds without any hit were thinned out: in the full panel of roughly 83,000, 20% have a hit.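 Interpretation: 100, growth as untreated; towards 0, rising growth inhibition; 0, no net growth; 0 to -100, cell death. Compounds scoring below 10 were considered active.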 Values without a mark were called inactive. Calls of active or inactive are those of the source.

The subject of this assay is BT-549 breast. The experiment in a line: NCI-60 one-dose screen, 48 h (100 = growth as untreated, 0 = no growth, -100 = all killed). The following applies: 10 µM unless noted.
As for `O=c1oc2ccccc2cc1-c1csc(N=Nc2c(O)[nH]c3ccc(Cl)cc23)n1`, the growth was 99%.

For `COc1cc2nc(SCc3cc(OC)c(OC)c(OC)c3)n(-c3ccccc3OC)c(=O)c2cc1OC`, the growth was 87.5%.

Regarding `COc1ccc(-c2nc3sccn3c2/C=C/C(=O)c2cc(OC)c(OC)c(OC)c2)cc1OC`, the growth is 0.662% (active).

As to `COC(=O)c1c2c(c(C)[n+]([O-])c1C)C(=O)C=C(NCc1ccc(F)c(Cl)c1)C2=O`, the growth is -96.9% (active).

On to `O=C(N/N=C/c1ccc(F)cc1)c1[nH]c2ccc(I)cc2c1-c1ccccc1`, for which the growth was 20.1%.

Consider `Cc1nc2cc(Nc3nc(Nc4ccc(F)cc4)nc(N4CCCC4)n3)ccc2n1Cc1ccccc1`, for which the growth is -14% (active).

As to `COC(=O)c1c2c(c(C)[n+]([O-])c1C)C(=O)C=C(NCc1ccc(Cl)cc1)C2=O`, the growth is -23.8% (active).

Consider `Cc1nc2cc(Nc3nc(Nc4ccc(F)cc4)nc(N4CCN(C)CC4)n3)ccc2n1Cc1ccccc1`, for which the growth was -49.9% (active).

`COc1ccc(OC)c2ncccc12`: the growth is 97.4%.

Take `COc1ccc(S(=O)(=O)ON=C2C=C(C)C(=O)C(C)=C2)cc1`: the growth was 97.7%.

For `O=C(COc1cccc(/C=C2\COc3ccccc3C2=O)c1)c1ccccc1`, the growth was 45.5%.

Regarding `Oc1cccc(Nc2nc(-c3ccccn3)cs2)c1`, the growth was 95.1%.

Consider `O=C1c2c(c3c4cc(Br)ccc4[nH]c3c3ccc4ccccc4c23)C(=O)N1O`, for which the growth is 93.4%.

Take `COc1ccc(-c2[nH]ncc2Nc2cc(OC)c(OC)c(OC)c2)cc1`: the growth is 27.3%.

Turning to `O=C(N/N=C(\CS(=O)(=O)c1ccccc1)c1cc2ccccc2oc1=O)c1ccccc1`, the growth was 104%.

As for `COc1ccc(C(=O)C2=CC(=O)C(=O)C2)cc1OC`, the growth is 93.8%.

As to `COc1ccc(C(=O)COc2cccc(/C=C3\CSc4ccc(C)cc4C3=O)c2)cc1`, the growth was 108%.

Consider `Nc1nc(N)c(N=Nc2c(Br)cc(S(N)(=O)=O)cc2Br)c(N)n1`, for which the growth is 100%.

For the compound `Cc1ccc(-c2c3c(N)c4c(nc3nc3c2c(C)nn3-c2ccccc2)CCCC4)cc1`, the growth is 109%.

In the case of `Cc1cccc2c(=O)c3c(sc12)c(NCCNCCO)nc1ccccc13`, the growth was 78.4%.

`Nc1nc2c(s1)CCc1c-2c(Br)n(Cc2ccccc2)c1Br`: the growth is 93.7%.

`COc1ccc(-c2csc3c2-n2cccc2C3=O)cc1O`: the growth is -26.2% (active).

For `COc1ccc(-c2c(-c3cc4c(c(OC)c3OC)OCO4)noc2N)cc1`, the growth is 60.1%.

On to `Cn1c(=O)c2c(-c3ccccc3F)n(-c3ccc4c(c3)OCO4)cc2n(C)c1=O`, for which the growth was 95.1%.

Take `CN(C)C(=S)SCN1C(=O)c2ccc([N+](=O)[O-])cc2S1(=O)=O`: the growth was 80.8%.

As to `Cc1nn(-c2ccccc2)c2nc3nc4c(c(N)c3c(-c3ccc(Cl)cc3)c12)CCCC4`, the growth is 113%.

`COc1cc(CNCCN2C(=O)c3ccc4c5c(ccc(c35)C2=O)C(=O)N(CCNCc2cc(OC)c(OC)c(OC)c2)C4=O)cc(OC)c1OC`: the growth was -93.8% (active).

For the compound `O=C(O)c1ccccc1Oc1cc(-c2ccco2)nc(OCCBr)n1`, the growth is 92.1%.

On to `COc1cc(-c2ccc3cc(OC)c(OC)c(OC)c3c2)cc(OC)c1OC`, for which the growth was 72.2%.

As to `COc1cccc(-c2ccc3c(c2)C2CCN(Cc4ccccc4)C3C2)c1` (configuration not stated), the growth was 64.2%.

Turning to `COc1ccc(OC2=CC(=O)c3ccc(C)nc3C2=O)cc1`, the growth is 90.7%.

On to `CC(=O)OC[C@]1(C)C=C2C(=O)[C@](C)(O)C3(CC3)C(C)=C2[C@H]1OC(C)=O`, for which the growth is 72.6%.
